Experimental data as given in PubChem BioAssay (NCI).
This is part of a sample that, as a whole, favours compounds with a hit. Of some 83,000 tested, about 20% had one in any assay.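 Method: cells in 96-well plates; compound added at one concentration; 48 h incubation; percent growth measured; values under 10 scored active.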 Unmarked numbers belong to inactive results. Activity calls are given as the source filed them.

Legend:
Assay in all cases: NCI-60 one-dose screen, 48 h (100 = growth as untreated, 0 = no growth, -100 = all killed)
Settings in all cases: 10 µM unless noted
NCI-H23 lung = tested on: NCI-H23 lung
NCI-H226 lung = tested on: NCI-H226 lung
NCI-H322M lung = tested on: NCI-H322M lung
HOP-62 NSCLC = tested on: HOP-62 NSCLC
NCI-H460 lung = tested on: NCI-H460 lung
HOP-92 NSCLC = tested on: HOP-92 NSCLC
NCI-H522 lung = tested on: NCI-H522 lung
A549/ATCC NSCLC = tested on: A549/ATCC NSCLC
786-0 renal = tested on: 786-0 renal
COLO 205 colon = tested on: COLO 205 colon
DU-145 prostate = tested on: DU-145 prostate
K-562 leukemia = tested on: K-562 leukemia
MALME-3M melanoma = tested on: MALME-3M melanoma
MDA-MB-231 breast = tested on: MDA-MB-231 breast
RXF 393 renal = tested on: RXF 393 renal
SF-268 CNS = tested on: SF-268 CNS
SF-295 CNS = tested on: SF-295 CNS
SF-539 CNS = tested on: SF-539 CNS
UACC-257 melanoma = tested on: UACC-257 melanoma
M14 melanoma = tested on: M14 melanoma

SMILES	growth (NCI-H23 lung)	growth (NCI-H226 lung)	growth (NCI-H322M lung)	growth (HOP-62 NSCLC)	growth (NCI-H460 lung)	growth (HOP-92 NSCLC)	growth (NCI-H522 lung)	growth (A549/ATCC NSCLC)	growth (786-0 renal)	growth (COLO 205 colon)	growth (DU-145 prostate)	growth (K-562 leukemia)	growth (MALME-3M melanoma)	growth (MDA-MB-231 breast)	growth (RXF 393 renal)	growth (SF-268 CNS)	growth (SF-295 CNS)	growth (SF-539 CNS)	growth (UACC-257 melanoma)	growth (M14 melanoma)
O=CNc1ccc2c(c1)Cc1cccc(NC=O)c1-2	95.6%	83.6%	106%	100%	95.8%	97.7%	82.2%	85.6%	104%	99.9%	106%	104%	106%	83.5%	103%	94.2%	111%	101%	93.4%	91.2%
CSc1nc(-c2cccc(NC(=O)CCl)c2)c(C#N)c(=O)n1C	49.1%	89.2%	107%	98.7%	93.3%	42.7%	-73.7% (active)	86.3%	53%	-20.2% (active)	77.3%	11.4%	-72.6% (active)	65.9%	63.9%	61.5%	98.7%	38.6%	63.5%	56.8%
CN(C)S(=O)(=O)c1cccc(-c2nc3sc4c(c3c(=O)[nH]2)CCCC4)c1	44.1%	54%	27.2%	42.7%	7.27% (active)	11.4%	54.7%	25.8%	-37.1% (active)	64.6%	54.5%	37.9%	17.2%	34.8%	10.7%	64.9%	24.7%	23%	75%	48%
COc1ccc(/C=C2\Oc3cc(OCCCCN4CCCC4)ccc3C2=O)cc1	83.3%	94.5%	98.6%	91.7%	1.37% (active)	73.7%	91.9%	79.3%	85.2%	86.4%	95%	-40.3% (active)	110%	91.3%	74.5%	87.9%	83.5%	42.4%	96.9%	86.2%
C=CC(=O)Nc1cccc(-c2nc(SC)nc(Nc3cccc(OC)c3)c2C#N)c1	81%	70.9%	94.5%	85.5%	86%	29.5%	58.7%	57.3%	62.7%	93.3%	54.6%	54.6%	77.6%	71.4%	36.9%	57.1%	77.8%	71.3%	82.3%	60.6%
COc1cc2c(cc1-c1c(C)noc1C)ncc1nc(-c3ccccn3)n([C@H](C)COC(F)F)c12	61.1%	57.8%	51.4%	40.9%	57.7%	26.7%	29.3%	39%	50.4%	29.8%	64.2%	32.8%	70.1%	41.2%	60.8%	70.9%	60.4%	41.7%	44.4%	49.5%
C=C1c2nc3ccccc3n2C=C(c2ccc(Cl)cc2)N1Cc1ccc(OC)cc1	54.2%	80.8%	101%	118%	81.3%	77.4%	57.3%	84.5%	94%	71.1%	103%	59.2%	99.3%	90.1%	77.5%	96.1%	94.9%	105%	90%	81.1%
CCN=C1C=CC(=C(c2ccc(N)cc2)c2ccc(N(CC)CC)c(C)c2)C=C1	-14.9% (active)	-30.9% (active)	3.81% (active)	9.19% (active)	-53.9% (active)	-40.5% (active)	-5.45% (active)	10.3%	-47.2% (active)	-43.1% (active)	-20.6% (active)	3.56% (active)	-31% (active)	-17.6% (active)	-16.7% (active)	4.51% (active)	-19.1% (active)	-31.2% (active)	-0.947% (active)	-42.1% (active)
CCCCN1CCCn2c1nc1c2c(=O)n(CCC)c(=O)n1CCC	104%	113%	97.7%	102%	99.6%	81.7%	76.6%	82.2%	95.8%	114%	105%	75.7%	123%	93.8%	91.3%	95.2%	102%	100%	97.4%	110%
C#CCOc1ccc2ncnc(N3CCC(NC(=O)CCl)CC3)c2c1	71.6% [8.25 µM]	2.28% [8.25 µM] (active)	88.1% [8.25 µM]	68.2% [8.25 µM]	81.5% [8.25 µM]	56.8% [8.25 µM]	55.6% [8.25 µM]	75.7% [8.25 µM]	45.8% [8.25 µM]	82.5% [8.25 µM]	72.8% [8.25 µM]	81.5% [8.25 µM]	83.9% [8.25 µM]	96.1% [8.25 µM]	16% [8.25 µM]	49.1% [8.25 µM]	109% [8.25 µM]	74.6% [8.25 µM]	79.7% [8.25 µM]	72.8% [8.25 µM]
COc1cc(-c2nc3cc(Cl)c(Cl)cc3[nH]2)ccc1OCC(=O)N=Nc1c(O)[nH]c2ccccc12	-81.1% (active)	-27.2% (active)	-40.7% (active)	-60.2% (active)	-68% (active)	-67.2% (active)	-64.3% (active)	4.16% (active)	-82.6% (active)	-78% (active)	-69.9% (active)	-32.4% (active)	-94% (active)	-82.2% (active)	-75.9% (active)	-34.9% (active)	-87.5% (active)	-87.3% (active)	-60.2% (active)	-76.1% (active)
Cn1cc(-c2nonc2-c2c[nH]c3ccccc23)c2cccnc21	54.4%	30.2%	88.6%	36.5%	21.6%	62.2%	18.4%	36.2%	65.8%	37.6%	67.7%	12.7%	50.5%	59.6%	36.1%	56.5%	51.4%	41.9%	55%	21.2%
N#CCCN=Nc1c(O)[nH]c2ccc([N+](=O)[O-])cc12	94.9%	96%	98%	99.4%	102%	102%	78.8%	114%	104%	109%	111%	105%	110%	90%	106%	94.9%	105%	94.9%	119%	101%
O=C1c2cc3c(cc2-c2c1c1ccc(F)cc1c(=O)n2CCCNCCO)OCO3	-57.3% (active)	-60.1% (active)	-33.3% (active)	-48.9% (active)	-36.8% (active)	2.28% (active)	-53.9% (active)	-74.4% (active)	-84.8% (active)	-66.5% (active)	-68.5% (active)	-55.7% (active)	-72.2% (active)	-70% (active)	-92.4% (active)	-54.6% (active)	-14.3% (active)	-86.4% (active)	-28% (active)	-39.7% (active)
C=CCSSc1ncnc2c1ncn2C1OC(CO)C(O)C1O (stereo not given)	39.7%	65%	33.6%	19.8%	43.3%	28.2%	11.3%	79.7%	14.6%	25.6%	35.2%	40%	48.3%	48.1%	34.6%	28%	17.9%	19.9%	39.8%	15.4%
O=C1/C(=C/c2ccccc2)SC(=S)N1CCc1ccc(O)cc1	98%	90.2%	97.1%	94%	99.4%	79.9%	54.8%	93.6%	89.5%	108%	90.1%	90.9%	92.2%	87.3%	101%	85.3%	97%	90.1%	98.9%	97.1%
